PPC-1+TRAIL kill: PPC-1 cancer cell killing with TRAIL present; actives 0.41% (n = 220,000); PPC-1 cells + TRAIL, ATPLite viability luminescence; cell killing (% activity), % at 4 µM or 5 µM;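 active means cell killing above 50% in the first pass at 4 µM, then a duplicate retest at 5 µM averaging 50% or more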
SENP8 block-1: blocks the human protease SENP8; Q96LD8; actives 1.2% (n = 330,000); purified SENP8, Z-RLRGG-aminoluciferin cleavage, luminescence; AID 2540; inhibition, % at 10 µM; in the data active means inhibition above about 50%
Target sequence (Q96LD8 whole entry, looked up): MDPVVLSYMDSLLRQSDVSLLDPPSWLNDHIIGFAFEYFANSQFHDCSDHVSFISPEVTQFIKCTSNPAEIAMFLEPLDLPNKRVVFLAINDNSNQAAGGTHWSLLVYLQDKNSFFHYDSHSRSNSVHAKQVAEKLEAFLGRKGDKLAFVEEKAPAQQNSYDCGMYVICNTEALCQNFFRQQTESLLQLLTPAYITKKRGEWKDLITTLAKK
SENP6 inh: inhibitors of human SENP6 protease. inhibition, % at 10 µM. AID 2599. Recombinant SENP6 catalytic domain, aminoluciferin luminescence. actives 1.8% (n = 330,000);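 active means inhibition above about 50% at the single tested dose, limit read from the data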
SENP7 inh: blocks the human protease SENP7; Q9BQF6; recombinant SENP7, Z-RLRGG-aminoluciferin luminescence, 40 min; inhibition, % at 5 µM; actives 1.5% (n = 330,000); AID 434973;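 active means inhibition above about 50% at the single test dose, limit read from the data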
Target sequence (Q9BQF6 706-1050 limits assumed): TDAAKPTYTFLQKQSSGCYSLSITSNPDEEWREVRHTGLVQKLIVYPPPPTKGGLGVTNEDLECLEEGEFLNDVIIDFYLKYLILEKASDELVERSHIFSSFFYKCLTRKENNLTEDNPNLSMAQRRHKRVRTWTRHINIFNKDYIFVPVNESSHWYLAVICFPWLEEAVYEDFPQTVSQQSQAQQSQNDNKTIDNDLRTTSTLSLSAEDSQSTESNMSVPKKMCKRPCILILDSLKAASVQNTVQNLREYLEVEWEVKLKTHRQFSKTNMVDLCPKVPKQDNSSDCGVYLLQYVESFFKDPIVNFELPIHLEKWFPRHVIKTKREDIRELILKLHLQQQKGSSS
SENP8 block-2: SENP8 (human) protease inhibition | AID 602440 | actives 0.64% (n = 360,000) | inhibition, % at 20 µM | recombinant SENP8, Nedd8 substrate fluorescence; in the data active means inhibition mostly above about 40%, no sharp cut-off; inactive means mostly below about 27%
C8 TRAIL sens: caspase-8 TRAIL sensitization | inhibition (viability loss, TRAIL sensitization), % at 10 µM | actives 1% (n = 360,000) | NB7+C8 cells + TRAIL, ATPlite viability luminescence | AID 624354;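 active means compounds causing at least 50% loss of cell viability in the single-dose screen, relative to plate controls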
PPC1 cytotox: PPC-1 cell cytotoxicity | shares compounds with PPC-1+TRAIL kill | PPC-1 viability, ATPlite luminescence, overnight | cytotoxicity, % at 5 µM | actives 50% (n = 1,200) | AID 1447;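 active means reconfirmed compounds whose average cytotoxicity reaches 50% or more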
A number is an active result; - = inactive; . = no result shown. This is a sample that favours compounds with a hit; in the whole collection about 3% have one here.

SMILES	PPC-1+TRAIL kill	SENP8 block-1	SENP6 inh	SENP7 inh	SENP8 block-2	C8 TRAIL sens	PPC1 cytotox
COC(=O)c1nc2n(n1)C(c1ccc(OC)c(OC)c1OC)C1=C(CCCC1=O)N2 (stereo not given)	-	-	-	-	-	-	-
CCOc1ccc(C(=O)Nc2nnc(NC(=S)Nc3ccccc3)s2)cc1	-	-	-	-	-	54.9	-
COc1ccc(N2CCN(CCCNC(=O)CCCn3c(=O)[nH]c4ccsc4c3=O)CC2)cc1	-	-	-	-	-	-	.
COc1ccc(-n2c(C)nn(C)c2=O)cc1	-	-	-	-	-	-	.
N#Cc1ccc(C#Cc2ccc3oc4ccccc4c(=O)c3c2)cc1	.	-	-	-	-	-	.
C=CCNC(=O)/C(=C/c1cccc([N+](=O)[O-])c1)NC(=O)c1ccccc1	-	-	-	-	-	-	-
O=C(CN1C(=O)c2ccccc2C1=O)NC1CCS(=O)(=O)C1 (stereo not given)	.	.	.	.	-	-	.
CCC(=O)Nc1cccc(-c2nc3ccc(C)cc3o2)c1	.	-	-	-	-	-	.
CCN(CC)S(=O)(=O)c1ccc(N2C(=O)CC2(/C=C/c2ccccc2)C(=O)NC2CCCC2)cc1 (stereo not given)	-	-	-	-	-	-	.
COc1cc(/C=C(/C(=O)c2cccs2)c2nc3ccccc3[nH]2)ccc1O	-	-	-	-	-	-	-
O=C(CSc1nnc(NC(=O)c2ccccc2F)s1)NC1CCCC1	.	-	-	-	-	-	.
Cc1nn(C(C)(C)C)c(C)c1/C=N/OC(=O)Nc1ccc(Cl)cc1	85.4	-	-	-	-	88.3	86.2
COc1ccc(OCC(=O)N/N=C(\CCC(=O)O)c2cccs2)cc1	-	-	-	-	-	-	-
COc1ccc(N2CCN(Cc3nc4cc(Cl)ccc4c(=O)[nH]3)CC2)cc1	-	-	-	-	-	-	-
COCCN(C(=O)c1cc(OC)c(OC)c(OC)c1)c1c(N)n(Cc2ccccc2)c(=O)[nH]c1=O	-	-	-	-	-	-	-
O=C(Nc1cccc(C(F)(F)F)c1)C1Cc2c(-c3ccccc3Oc3ccccc3)ccnc2O1 (stereo not given)	.	.	.	.	-	-	.
CCCNC(=O)C(Cc1ccc(I)cc1)NC(=O)c1ccc(C#N)cc1 (stereo not given)	.	-	-	-	-	-	.
Cc1n[nH]c(=O)nc1N1CCN(c2ccccc2)CC1	-	-	-	-	-	-	-
COc1ccc(S(=O)(=O)Nc2cccc(F)c2C)cc1C(=O)N1CCOCC1	-	-	-	-	-	-	.
Cc1cccc(Nc2nnc(SCC(=O)NCC3CCCO3)s2)c1C (stereo not given)	.	-	-	-	-	-	.
Cc1cc(C)nc(N/N=C/c2ccccc2Cl)n1	-	-	-	-	-	-	.
Cc1cc2nc(-c3ccc(SCc4ccc(C#N)cc4)nc3)[nH]c2cc1C	-	-	-	-	-	-	.
COC(=O)C(C)NC(=O)C12CC3CC(C1)CC(c1ccc(C)cc1)(C3)C2 (stereo not given)	.	-	-	-	-	-	.
Cc1ccc(Cn2ccsc2=NC(=O)CCl)cc1	91.5	-	-	-	-	97.8	90.8
N#CCC(=O)Nc1ccc(C(=O)OCC(=O)C23CC4CC(CC(C4)C2)C3)cc1	.	-	-	-	-	-	.
SMILES	PPC-1+TRAIL kill	SENP8 block-1	SENP6 inh	SENP7 inh	SENP8 block-2	C8 TRAIL sens	PPC1 cytotox
O=C(Nc1ccc2[nH]ccc2c1)c1ccc(F)cc1	84.2	-	-	-	-	87.7	84.1
Cc1[nH][nH]c(=O)c1N=Nc1ccc(F)cc1	.	-	-	-	-	-	.
O=S(=O)(c1ccccc1)c1nc(NCc2cccnc2)sc1Cl	-	-	-	-	-	-	.
CCc1ccc(-c2cc(N)n(-c3ccccc3)n2)cc1	-	.	.	.	-	-	-
Cc1ccc2[nH]c(-c3cccc(F)c3)cc(=O)c2c1	-	-	-	-	-	-	.
COc1ccc(-n2nc3cc(C)c(NC(C)=O)cc3n2)cc1	64.0	-	-	-	-	73.6	60.2
CC(=O)c1nn(-c2cccc(Br)c2)cc1C(=O)c1ccccc1	-	-	-	-	-	-	-
CNC(=S)N/N=C(\C)c1ccc(N2CCOCC2)cc1	-	.	.	.	-	-	-
COc1ccccc1NC(=O)Cc1noc(CSc2n[nH]c(N)n2)n1	-	-	-	-	-	-	.
O=C(Nc1ccc2[nH]ccc2c1)c1ccccc1	81.0	-	-	-	-	84.2	73.0
Cc1cc2oc(=O)cc(CN3CCCCCCC3)c2cc1Cl	.	.	.	.	-	-	.
CC(C)(C)c1ccc(-c2noc(CCC(=O)N3CCOCC3)n2)cc1	-	-	-	-	-	64.3	-
Cc1ccc(N2C(=O)Nc3ccccc3C2(O)C(=O)N2CCN(c3ccccn3)CC2)cc1C (stereo not given)	-	-	-	-	-	-	-
O=C(NCCc1ccc(F)cc1)c1ccc(NS(=O)(=O)c2ccc3[nH]c(=O)[nH]c3c2)cc1	.	-	-	-	-	-	.
COc1cc(SC)ccc1C(=O)Nc1nccs1	67.0	-	-	-	-	80.5	69.3
CCCCNC(=S)N/N=C/c1sccc1C	-	-	-	-	-	-	.
CC1(C)CC(=O)C2=C(C1)OC(N)=C(C#N)C2c1ccccc1OC(=O)N1CCOCC1 (stereo not given)	-	-	-	-	-	-	-
COc1cc(C(=O)Nc2ccc3nc4n(c(=O)c3c2)CCCC4)ccc1Br	.	-	-	-	-	-	.
CCOC(=O)c1nn(-c2ccc(C)cc2)cc1C(=O)c1ccccc1	-	-	-	-	-	52.6	-
CCOc1ccc(-c2ncncc2-c2ccccc2OC)c(O)c1	.	-	-	-	-	-	.
CC(C)OC(=O)Nc1ccc2c(c1)N(C(=O)N1CCN(C)CC1)c1ccccc1CC2	74.5	-	-	-	-	78.9	73.5
O=C1C(Cl)=C(NCCN2CCCCC2)C(=O)c2ccccc21	-	-	-	-	76.1	91.9	-
O=C(O)c1ccccc1-c1ccccc1C(=O)Nc1cccc(O)c1	-	-	-	-	-	-	.
Oc1ccc(N=Nc2ccc3c(c2)OCCO3)c(O)c1	64.9	95.4	94.6	91.2	44.7	72.2	66.3
COc1ccc(/C=C/C(=O)c2ccc([N+](=O)[O-])o2)cc1OC	.	-	-	-	.	.	.
CCOc1ccc(N2C(=O)CC(SCCN)C2=O)cc1 (stereo not given)	-	-	-	-	-	-	-
CCOc1cc(S(=O)(=O)NCc2ccccc2)ccc1F	-	-	-	-	-	-	-
CC(=O)N1CCN(Cc2nc3cc(Cl)ccc3c(=O)[nH]2)CC1	-	-	-	-	-	-	.
Cc1cccc(-c2cc(N)n(-c3ccccc3)n2)c1	-	.	.	.	-	-	-
CN(C(=O)c1cccc(Nc2ccc(-c3ccc4c(c3)OCCO4)nn2)c1)C1CCCCC1	52.6	-	-	-	-	68.2	54.8

Compound activity deposited in PubChem BioAssay by Sanford-Burnham Center for Chemical Genomics.
